Data published in the OligoGym collection.
Also: reference of the scale not given here.

The sequences below were run against PCDHA4 (assay: pooled miR-30 sensor sort-seq; sequence = guide strand). Conditions: shRNA.
TTTGTCGGACACGCTGATCAGG gave a sensor-assay potency score (higher = more potent) of -0.74.
TCTACTTCCACAATAACTCTAC was tested, and the sensor-assay potency score (higher = more potent) was 0.0889.
In the case of TTGTGTTGCTGGGAACACCGGC, the sensor-assay potency score (higher = more potent) is reported as -0.469.
Work on TTAAGTTTAATTACCAATGTTC yielded a sensor-assay potency score (higher = more potent) of -0.347.

The sequences below were run against PCDHGA11 in the same assay as above. Conditions: shRNA.
TAAAACAGGAGACTTGACCATT gave a sensor-assay potency score (higher = more potent) of -0.606.
TTGTCCACCGCAACCACCTTGG showed a sensor-assay potency score (higher = more potent) of -0.673.
TTTGTCCACCGCAACCACCTTG was tested, and the sensor-assay potency score (higher = more potent) was -1.17.
TATATTGTAGCTCTGGACCAAC showed a sensor-assay potency score (higher = more potent) of -0.9.
Sequence TTTAGAAGAGCAATCACTGTAC has a sensor-assay potency score (higher = more potent) of 0.556.
TCTTGTTGCCATTGCCACCTGC gave a sensor-assay potency score (higher = more potent) of -0.107.
With TCAATTTGTAATAATTTCCATA the sensor-assay potency score (higher = more potent) was -0.421.
Work on TAGCTCTGGACCAACTCCCTGT yielded a sensor-assay potency score (higher = more potent) of 0.0165.
For TATCTCCACTTCGTCCTCCTGG, the sensor-assay potency score (higher = more potent) was -0.661.
TTCTCCAGAATCTTGATCTTGC gave a sensor-assay potency score (higher = more potent) of 0.227.
For TTTTCTGGAACACTCACGCGAT, the sensor-assay potency score (higher = more potent) was -0.577.
For TTGAATTTCCATCTCATAGAAT, the sensor-assay potency score (higher = more potent) was -0.931.
Sequence ACAGTGATCAACATCGTCGTGG has a sensor-assay potency score (higher = more potent) of -0.0572.
